This note sets out measurements from PubChem BioAssay (NCI).

Compounds without any hit were thinned out: in the full panel of roughly 83,000, 20% have a hit.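 Step 1: grow cells in 96-well plates. Step 2: add test compound at a single concentration. Step 3: incubate 48 h. Step 4: record percent growth.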 The source made the active and inactive calls. How the source made its calls: active means growth percent below 10; inactive means the rest.

This test has as its system HL-60(TB) leukemia. Put plainly: NCI-60 one-dose screen, 48 h (100 = growth as untreated, 0 = no growth, -100 = all killed). As to conditions: 10 µM unless noted.
Take `NC(=O)N/N=C\c1ccco1`: the growth was 102% (inactive).
As to `O=C(c1ccc(Cl)cc1)c1no[n+]([O-])c1C(=O)c1ccc(Cl)cc1`, the growth is -27.9% (active).
Under `COc1nc2ccccc2cc1/C=C1/C=C(c2ccccc2)NC1=O` stands -8.46% (active); under `COc1cc(-c2nc3c(ncc4ccc(=O)n(-c5ccccc5)c43)s2)cc(OC)c1OC`, 94.1% (inactive).
In the case of `CCN1CCCC(N2c3ccccc3Sc3ccccc32)C1` (stereo not given), the growth is 93.1% (inactive).
`NC(=O)c1c(NC(=O)c2ccc(Cl)cc2)sc2c1CCC(=O)C2`: the growth was 48.6% (inactive).
`CN=C(N)N/N=C(\c1ccccc1)c1ccc(Br)cc1`: the growth was -52.5% (active).
For the compound `CCNS(=O)(=O)c1ccc(C)cc1`, the growth is 72% (inactive).
For the compound `O=S(=O)(O)CC(O)CN1CCN(CCO)CC1` (stereo not given), the growth was 96% (inactive).
`COc1cc(-c2nc(SCCC(C)C)nc(Nc3ccc(F)cc3)c2C#N)cc(OC)c1OC`: the growth is 84.9% (inactive).
Turning to `COc1cccc(-c2ccc3c(c2)NC(=O)/C3=C\c2ccc[nH]2)c1`, the growth was -1.26% (active).
Then `CC1(C)Cc2c(Br)c(Br)c(Br)c(OCC(O)CN3CCOCC3)c2O1` (stereo not given), with -34.1% (active); and `COc1cc2cc(Oc3ccc(NC(=O)Nc4ccc(Cl)c(C(F)(F)F)c4)cc3)c(C)nc2cc1OCCN1CCOCC1`, with 11% (inactive); and `FC(F)(F)c1[nH]ncc1-c1nc2ccc3n[nH]c(C#Cc4cccnc4)c3c2c2c1CCCC2`, with 24.4% (inactive).
In the case of `Cc1ccnc2c1ccc1c(C)ccnc12`, the growth was -5.64% (active).
For `NC1CCC(Nc2nc(NCc3ccc(-c4ccccc4O)nc3)c3ncn(C4CCCC4)c3n2)CC1` (stereo not given), the growth was -41.8% (active).
Then `COc1cc(/C=C2\CCCC3=C2N=C2SC(C)=CN2C3c2cc(OC)c(OC)c(OC)c2)cc(OC)c1OC` (stereo not given), with -11.9% (active); and `Cn1c(-c2ccccc2)cc(=O)cc1-c1ccccc1`, with 99.8% (inactive); and `COc1cc2c3cc1Oc1c(OC)c(OC)cc4c1C(Cc1ccc(O)c(c1)Oc1ccc(cc1)CC3N(C)CC2)N(C)CC4` (stereo not given), with -32.4% (active).
`CNC(=O)c1cc(Oc2ccc3nc(NC(=O)Nc4ccc(F)cc4F)sc3c2)ccn1`: the growth was 98.3% (inactive).
Take `O=C1OC[C@H]2[C@H](c3ccc(O)c(O)c3)c3cc(O)c(O)cc3C[C@H]12`: the growth was 217% (inactive).
As to `CC1OC(OC2C(OC3CCC4(C)C(CCC5(C)C4CC=C4C6CC(C)(C)CCC6(CO)C(O)CC45C)C3(C)C)OC(C(=O)O)C(OC3OC(COC4OC(CO)C(O)C(O)C4O)C(O)C(O)C3O)C2O)C(O)C(O)C1O` (stereo not given), the growth was -73% (active).
`COc1ccc(C2=C(Nc3ccc(C(=O)Nc4ccccc4)cc3)C(=O)N(C)C2=O)cc1`: the growth is 69.9% (inactive).
Then `Cc1ccnc(NC(c2ccccc2)c2ccc3cccnc3c2O)c1` (stereo not given), with -2.23% (active); and `Nc1nc(Br)nc2c1ncn2C1CC(O)C(CO)O1` (stereo not given), with 46% (inactive); and `COc1cc2nnn3c4ncccc4c(N=O)c3c2cc1OC`, with -31.5% (active).
As for `C/C(=N/NC(N)=S)c1sc(Nc2cccc(Cl)c2)nc1C`, the growth is 65% (inactive).
With `CCOc1ccc(NC(=O)CSc2oc(-c3ccccc3)nc2S(=O)(=O)c2ccc(C)cc2)cc1`, the growth is 65.6% (inactive).
Then `O=C1c2cc([N+](=O)[O-])ccc2-c2cc(Cl)c(NC(=O)C(F)(F)F)cc21`, with 75.6% (inactive); and `O=c1ccn(Cc2cn(-c3c4ccccc4nc4ccccc34)nn2)c(=O)[nH]1`, with 75.7% (inactive); and `O=C(CNC(=O)OCc1ccccc1)NCC(=O)Oc1ccc([N+](=O)[O-])cc1`, with 141% (inactive).
For `COc1ccc(-c2cc(-c3ccccc3)nc(SCCCCCCC(=O)NO)n2)cc1`, the growth was 8.06% (active).
With `CCCCn1c(-c2ccc(C(=O)O/N=C(\N)c3ccc4ccccc4c3)cc2)nc(-c2ccccc2)c1-c1ccccc1`, the growth is 23.8% (inactive).
As to `Clc1ccccc1-c1nc2ccccc2[nH]1`, the growth is 74.4% (inactive).
Under `COc1ccc(-c2nn(-c3ccccc3)cc2/C=C2\SC(=S)N(CCc3ccc(O)cc3)C2=O)cc1` stands 84% (inactive).
Turning to `CCc1ccc(-c2ccc(Nc3ccccc3)nn2)cc1S(N)(=O)=O`, the growth was 47.4% (inactive).
Then `Cc1ccc(S(=O)(=O)NC(CCC(=O)Nc2ccc(Cl)cc2)C(=O)Nc2ccc(Cl)cc2)cc1` (stereo not given), with 24.1% (inactive).
Take `CCN(CC)CCCC(C)Nc1ccc2cc(OC)ccc2n1` (stereo not given): the growth was 126% (inactive).
Under `c1ccc(CN=C(NCc2ccccc2)NCc2ccccc2)cc1` stands 49.9% (inactive); under `CCOc1cc(C(C)(C)C)ccc1C1=N[C@H](c2ccc(Cl)cc2)[C@H](c2ccc(Cl)cc2)N1C(=O)N1CCN(CC#Cc2cccc3c2CN([C@@H]2CCC(=O)NC2=O)C3=O)CC1`, -20.9% (active).
